“And” between values parts separate entries of the source, which are not always exact repeats. Equal values may be shown once. In all, about 5,500 compounds went through this assay and about 2,000 (36%) were called active. Roughly 18% stayed inconclusive and do not appear here. No stated cut-off is given here; in the data, active means normalized growth mostly below about 0.91 (no sharp cut-off); inconclusive means no clear call, values can overlap the other calls; inactive means mostly above about 0.92. This is one part of the list.
Test: chemical genetic growth profiling, strain panel (AID 1159580);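 further: tested at 20 µM; growth read once vehicle control cultures reached saturation at 30 °C; 1 = growth at the plate median or of vehicle wells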
Conditions: growth OD

Measured: normalized growth

CN1CCC(=C2c3ccccc3CC(=O)c3sccc32)CC1
inactive: S. cerevisiae deletion strains, locus YKL009W, strain mrt4, stronger effect = lower value 1.02 | S. cerevisiae deletion strains, locus YKL068W, stronger effect = lower value 1.02 | S. cerevisiae deletion strains, locus YKL085W, strain MDH1 (second series), stronger effect = lower value 1.01 | S. cerevisiae deletion strains, locus YKL085W, strain MDH1, stronger effect = lower value 1.01 | S. cerevisiae deletion strains, locus YKL160W, strain elf1, stronger effect = lower value 0.987 | S. cerevisiae deletion strains, locus YKL190W, strain CNB1, stronger effect = lower value 1.01 | S. cerevisiae deletion strains, locus YKR001C, strain vps1, stronger effect = lower value 1.01 | S. cerevisiae deletion strains, locus YKR026C, strain gcn3, stronger effect = lower value 0.981 | S. cerevisiae deletion strains, locus YKR091W, strain srl3, stronger effect = lower value 0.979 | S. cerevisiae deletion strains, locus YLL001W, strain dnm1, stronger effect = lower value 0.935 | S. cerevisiae deletion strains, locus YLL026W, stronger effect = lower value 0.963 | S. cerevisiae deletion strains, locus YLL041C, strain sdh2, stronger effect = lower value 0.986 | S. cerevisiae deletion strains, locus YLR027C, strain aat2, stronger effect = lower value 0.973 | S. cerevisiae deletion strains, locus YLR039C, strain RIC1, stronger effect = lower value 0.996 | S. cerevisiae deletion strains, locus YLR058C, strain SHM2, stronger effect = lower value 1 | S. cerevisiae deletion strains, locus YLR102C, strain apc9, stronger effect = lower value 1.01 | S. cerevisiae deletion strains, locus YLR113W, strain HOG1, stronger effect = lower value 1.02 | S. cerevisiae deletion strains, locus YLR221C, strain rsa3, stronger effect = lower value 1.04 | S. cerevisiae deletion strains, locus YLR258W, strain gsy2, stronger effect = lower value 1.01 | S. cerevisiae deletion strains, locus YLR262C, strain YPT6 (second series), stronger effect = lower value 0.956 | S. cerevisiae deletion strains, locus YLR262C, strain YPT6, stronger effect = lower value 1 | S. cerevisiae deletion strains, locus YLR268W, strain sec22, stronger effect = lower value 1.03 | S. cerevisiae deletion strains, locus YLR320W, strain mms22, stronger effect = lower value 1.02 | S. cerevisiae deletion strains, locus YLR330W, strain CHS5, stronger effect = lower value 1 | S. cerevisiae deletion strains, locus YLR342W, strain FKS1 (second series), stronger effect = lower value 0.991 | S. cerevisiae deletion strains, locus YLR342W, strain FKS1, stronger effect = lower value 0.967 | S. cerevisiae deletion strains, locus YLR357W, strain rsc2, stronger effect = lower value 0.969 | S. cerevisiae deletion strains, locus YLR370C, strain arc18, stronger effect = lower value 0.971 | S. cerevisiae deletion strains, locus YLR371W, strain rom2, stronger effect = lower value 1.01 | S. cerevisiae deletion strains, locus YLR384C, strain iki3, stronger effect = lower value 0.974 | S. cerevisiae deletion strains, locus YLR418C, strain cdc73, stronger effect = lower value 0.976 | S. cerevisiae deletion strains, locus YML016C, strain PPZ1, stronger effect = lower value 1.01 | S. cerevisiae deletion strains, locus YML032C, strain rad52, stronger effect = lower value 1.02 | S. cerevisiae deletion strains, locus YML120C, strain ndi1, stronger effect = lower value 0.965 | S. cerevisiae deletion strains, locus YML124C, strain tub3, stronger effect = lower value 1.01 | S. cerevisiae deletion strains, locus YMR058W, strain fet3, stronger effect = lower value 0.979 | S. cerevisiae deletion strains, locus YMR078C, strain ctf18, stronger effect = lower value 1 | S. cerevisiae deletion strains, locus YMR125W, strain sto1, stronger effect = lower value 0.955 | S. cerevisiae deletion strains, locus YMR129W, stronger effect = lower value 0.981 | S. cerevisiae deletion strains, locus YMR205C, strain PFK2, stronger effect = lower value 0.987 | S. cerevisiae deletion strains, locus YMR223W, strain ubp8, stronger effect = lower value 0.993 | S. cerevisiae deletion strains, locus YMR231W, strain pep5, stronger effect = lower value 0.974 | S. cerevisiae deletion strains, locus YMR263W, strain SAP30, stronger effect = lower value 1.02 | S. cerevisiae deletion strains, locus YMR307W, strain GAS1, stronger effect = lower value 0.971 | S. cerevisiae deletion strains, locus YNL067W, strain RPL9B, stronger effect = lower value 1.02 | S. cerevisiae deletion strains, locus YNL071W, strain lat1, stronger effect = lower value 0.987 | S. cerevisiae deletion strains, locus YNL128W, strain TEP1, stronger effect = lower value 1.01 and 0.992 | S. cerevisiae deletion strains, locus YNL153C, strain GIM3, stronger effect = lower value 1.02 and 0.986 | S. cerevisiae deletion strains, locus YNL175C, strain NOP13, stronger effect = lower value 0.996 | S. cerevisiae deletion strains, locus YNL183C, strain NPR1, stronger effect = lower value 0.991 | S. cerevisiae deletion strains, locus YNL197C, strain WHI3, stronger effect = lower value 0.995 | S. cerevisiae deletion strains, locus YNL209W, strain ssb2, stronger effect = lower value 0.988 | S. cerevisiae deletion strains, locus YNL224C, strain SQS1, stronger effect = lower value 1.02 | S. cerevisiae deletion strains, locus YNL233W, strain BNI4, stronger effect = lower value 1.01 | S. cerevisiae deletion strains, locus YNL248C, strain rpa49, stronger effect = lower value 0.983 | S. cerevisiae deletion strains, locus YNL250W, strain rad50, stronger effect = lower value 1.01 | S. cerevisiae deletion strains, locus YNL271C, strain bni1, stronger effect = lower value 1.02 | S. cerevisiae deletion strains, locus YNL298W, strain CLA4, stronger effect = lower value 1.01 | S. cerevisiae deletion strains, locus YNL307C, strain MCK1, stronger effect = lower value 1 | S. cerevisiae deletion strains, locus YNL322C, strain KRE1 (second series), stronger effect = lower value 0.975 | S. cerevisiae deletion strains, locus YNL322C, strain KRE1, stronger effect = lower value 1.01 and 0.991 | S. cerevisiae deletion strains, locus YNR049C, strain mso1, stronger effect = lower value 0.994 | S. cerevisiae deletion strains, locus YNR052C, strain pop2, stronger effect = lower value 1.01 | S. cerevisiae deletion strains, locus YOL006C, strain TOP1, stronger effect = lower value 1.05 | S. cerevisiae deletion strains, locus YOL012C, strain htz1 1.02 | S. cerevisiae deletion strains, locus YOL147C, strain pex11, stronger effect = lower value 1 | S. cerevisiae deletion strains, locus YOR001W, strain rrp6, stronger effect = lower value 0.95 | S. cerevisiae deletion strains, locus YOR061W, strain CKA2, stronger effect = lower value 1.01 | S. cerevisiae deletion strains, locus YOR069W, strain VPS5, stronger effect = lower value 0.999 | S. cerevisiae deletion strains, locus YOR070C, strain gyp1, stronger effect = lower value 0.999 | S. cerevisiae deletion strains, locus YOR080W, strain dia2, stronger effect = lower value 0.967 | S. cerevisiae deletion strains, locus YOR083W, strain WHI5 (second series), stronger effect = lower value 1.01 | S. cerevisiae deletion strains, locus YOR083W, strain WHI5, stronger effect = lower value 0.962 | S. cerevisiae deletion strains, locus YOR106W, strain vam3, stronger effect = lower value 0.956 | S. cerevisiae deletion strains, locus YOR136W, strain idh2, stronger effect = lower value 1 | S. cerevisiae deletion strains, locus YOR144C, strain elg1, stronger effect = lower value 1 | S. cerevisiae deletion strains, locus YOR184W, strain ser1, stronger effect = lower value 0.989 | S. cerevisiae deletion strains, locus YOR231W, strain MKK1, stronger effect = lower value 1.02 | S. cerevisiae deletion strains, locus YOR265W, strain rbl2, stronger effect = lower value 0.988 | S. cerevisiae deletion strains, locus YOR270C, strain vph1, stronger effect = lower value 0.98 | S. cerevisiae deletion strains, locus YOR290C, strain snf2, stronger effect = lower value 1 | S. cerevisiae deletion strains, locus YOR316C, strain cot1, stronger effect = lower value 1.01 | S. cerevisiae deletion strains, locus YPL051W, strain arl3, stronger effect = lower value 0.991 | S. cerevisiae deletion strains, locus YPL055C, strain LGE1, stronger effect = lower value 1.01 | S. cerevisiae deletion strains, locus YPL078C, strain atp4, stronger effect = lower value 0.923 | S. cerevisiae deletion strains, locus YPL106C, strain sse1, stronger effect = lower value 0.979 | S. cerevisiae deletion strains, locus YPL240C, strain hsp82, stronger effect = lower value 0.99 | S. cerevisiae deletion strains, locus YPL241C, strain CIN2, stronger effect = lower value 1 | S. cerevisiae deletion strains, locus YPL256C, strain CLN2, stronger effect = lower value 1.04 | S. cerevisiae deletion strains, locus YPR119W, strain clb2, stronger effect = lower value 1.01 | S. cerevisiae deletion strains, locus YPR141C, strain kar3, stronger effect = lower value 1.01 | S. cerevisiae deletion strains, locus YPR163C, strain tif3, stronger effect = lower value 1.02 | S. cerevisiae deletion strains, locus YPR167C, strain met16, stronger effect = lower value 1 | S. cerevisiae deletion strains, strain wtn01, stronger effect = lower value 1.01 | S. cerevisiae strains, strain wild type, stronger effect = lower value 1.01
